In PubChem BioAssay (Tox21):
Values joined by “and” are separate entries in the source; they are usually repeats but may differ in a detail not shown here. Equal values may be shown once. Results filed as inconclusive are left out. Active and inactive are the calls of the source. Unless noted, calls come from the whole dose curve; as a rule, active = well fitted curve in the direction sought with a large enough effect in the repeat runs; inconclusive = weak or mixed curves; inactive = no such curve, though single readings can be large; an effect the other way counts as inactive or inconclusive.

Tests used:
[1] = qHTS assay to identify small molecule agonists of the estrogen related receptor signaling pathway with the pleiotropic PPARgamma coactivator (PGC) (AID 1224823); note: potency is the fitted concentration of half-maximal effect
Procedure, shortened: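 Steps: plate PGC/ERR cells at 2,000 cells/well; incubate 6 h, 37 C/5% CO2; pin-transfer compounds (DMSO); incubate 18 h, 37 C; add One-Glo; 30 min RT; read luminescence.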

[2] = qHTS assay to identify small molecule antagonists of the estrogen related receptor (ERR) signaling pathway from Tox21 library - cell viability counter screen (AID 1224834); note: % is set by controls: 0 for no effect and ±100 for the full control effect; nearly all actives have a fitted effect of over 30% in size
Procedure, shortened: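 ERR reporter cells, 2,000 per well, rested 6 h, then exposed to compound in DMSO for 17.5 hours at 37 C. Viability read as fluorescence after 30 min with CellTiter-Fluor.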

[3] = qHTS assay to identify small molecule agonists of the constitutive androstane receptor (CAR) signaling pathway - cell viability counter screen (AID 1224836); note: % is set by controls: 0 for no effect and ±100 for the full control effect; nearly all actives have a fitted effect of over 45% in size
Procedure, shortened: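 Multiplexed viability check: HepG2-CYP2B6-hCAR cells, 15-point compound dosing, 0.75 uM PK11195 final, 23 h at 37 C, CellTiter-Fluor fluorescence.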

[4] = qHTS assay to identify small molecule antagonists of the constitutive androstane receptor (CAR) signaling pathway - cell viability counter screen (AID 1224837); note: % is set by controls: 0 for no effect and ±100 for the full control effect; nearly all actives have a fitted effect of over 45% in size
Procedure, shortened: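 HepG2 cells stably carrying hCAR and CYP2B6-2.2kb reporter, stimulated with 50 nM CITCO and compounds at 15 concentrations for 23 h at 37 C. Viability measured by CellTiter-Fluor fluorescence.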

[5] = molecular target: Nuclear receptor subfamily 1 group I member 3 (Homo sapiens) (UniProt Q14994); assay: qHTS assay to identify small molecule antagonists of the constitutive androstane receptor (CAR) signaling pathway (AID 1224838); note: % is set by controls: 0 for no effect and ±100 for the full control effect; nearly all actives have a fitted effect of over 40% in size
Sequence of Nuclear receptor subfamily 1 group I member 3 (Homo sapiens) (Q14994 whole entry, looked up): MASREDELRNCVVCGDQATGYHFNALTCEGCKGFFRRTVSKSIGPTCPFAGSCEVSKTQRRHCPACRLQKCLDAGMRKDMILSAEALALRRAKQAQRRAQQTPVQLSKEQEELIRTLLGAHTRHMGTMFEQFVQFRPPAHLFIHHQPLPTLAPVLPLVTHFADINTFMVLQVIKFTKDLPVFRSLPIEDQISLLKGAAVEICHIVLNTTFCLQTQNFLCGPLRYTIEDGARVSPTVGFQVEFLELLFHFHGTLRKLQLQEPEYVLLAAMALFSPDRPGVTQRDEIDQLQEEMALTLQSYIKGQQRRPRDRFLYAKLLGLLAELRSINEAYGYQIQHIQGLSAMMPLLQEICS
Procedure, shortened: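 HepG2 cells stably carrying hCAR and a CYP2B6-2.2kb luciferase reporter, seeded 4 hrs before compound (15 concentrations). Stimulated with 50 nM CITCO for 24 hr at 37 C. ONE-Glo luminescence read after 30 min at room temperature.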

[6] = molecular target: Nuclear receptor subfamily 1 group I member 3 (Homo sapiens) (UniProt Q14994); assay: qHTS assay to identify small molecule agonists of the constitutive androstane receptor (CAR) signaling pathway (AID 1224839); note: nearly all actives have a fitted effect of over 15% in size; note: potency is the fitted concentration of half-maximal effect; for activation: % is set by controls: 0 for no effect and ±100 for the full control effect
Procedure, shortened: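 Using human hepatoma HepG2 cells engineered with hCAR and a CYP2B6-2.2kb reporter, 15-concentration compound series were incubated 24 h alongside PK11195 at 0.75 uM final, with luminescence quantified afterwards.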

[7] = qHTS assay to identify small molecule antagonists of the estrogen related receptor signaling pathway with the pleiotropic PPARgamma coactivator (PGC) from Tox21 10K library - cell viability counter screen (AID 1224840; active = well fitted cell-killing curve with a large enough effect in the repeat runs, not every such curve was filed as active; note: % is set by controls: 0 for no effect and ±100 for the full control effect; nearly all actives have a fitted effect of over 40% in size)
Procedure, shortened: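 PGC/ERR cells (2,000/well) plated 6 h, then compound-treated for 17.5 h at 37 C. Viability measured by CellTiter-Fluor fluorescence after 30 min at 37 C, multiplexed with the pathway assay.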

[8] = qHTS assay to identify small molecule antagonists of the estrogen related receptor signaling pathway with the pleiotropic PPARgamma coactivator (PGC) from Tox21 10K library (AID 1224841; call rule not given here; note: % is set by controls: 0 for no effect and ±100 for the full control effect; actives are mostly falling curves and most rising ones were filed inactive; nearly all actives have a fitted effect of over 50% in size)
Procedure, shortened: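 PGC/ERR cell line, 2,000 cells/well, pre-incubated 6 hours at 37 C, then exposed to compounds for 18 hours at 37 C; luciferase read with One-Glo luminescence after 30 min at room temperature.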

[9] = qHTS assay to identify small molecule agonists of the estrogen related receptor signaling pathway with the pleiotropic PPARgamma coactivator (PGC) from Tox21 10K library (AID 1224842); note: nearly all actives have a fitted effect of over 15% in size; note: potency is the fitted concentration of half-maximal effect; for activation: % is set by controls: 0 for no effect and ±100 for the full control effect
Procedure, shortened: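 PGC/ERR reporter cells (NTP line) were seeded 2,000 per well, rested 6 h at 37 C/5% CO2, then pin-dosed with compounds in DMSO for 18 h at 37 C; luciferase read by One-Glo luminescence after 30 min at room temperature.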

[10] = molecular target: Thyrotropin receptor (Homo sapiens) (UniProt P16473); assay: qHTS assay to identify small molecule agonists of the thyroid stimulating hormone receptor (TSHR) signaling pathway (AID 1224843; calls by dose curve; note: % is set by controls: 0 for no effect and ±100 for the full control effect; nearly all actives have a fitted effect of over 45% in size)
Sequence of Thyrotropin receptor (Homo sapiens) (P16473 whole entry, looked up): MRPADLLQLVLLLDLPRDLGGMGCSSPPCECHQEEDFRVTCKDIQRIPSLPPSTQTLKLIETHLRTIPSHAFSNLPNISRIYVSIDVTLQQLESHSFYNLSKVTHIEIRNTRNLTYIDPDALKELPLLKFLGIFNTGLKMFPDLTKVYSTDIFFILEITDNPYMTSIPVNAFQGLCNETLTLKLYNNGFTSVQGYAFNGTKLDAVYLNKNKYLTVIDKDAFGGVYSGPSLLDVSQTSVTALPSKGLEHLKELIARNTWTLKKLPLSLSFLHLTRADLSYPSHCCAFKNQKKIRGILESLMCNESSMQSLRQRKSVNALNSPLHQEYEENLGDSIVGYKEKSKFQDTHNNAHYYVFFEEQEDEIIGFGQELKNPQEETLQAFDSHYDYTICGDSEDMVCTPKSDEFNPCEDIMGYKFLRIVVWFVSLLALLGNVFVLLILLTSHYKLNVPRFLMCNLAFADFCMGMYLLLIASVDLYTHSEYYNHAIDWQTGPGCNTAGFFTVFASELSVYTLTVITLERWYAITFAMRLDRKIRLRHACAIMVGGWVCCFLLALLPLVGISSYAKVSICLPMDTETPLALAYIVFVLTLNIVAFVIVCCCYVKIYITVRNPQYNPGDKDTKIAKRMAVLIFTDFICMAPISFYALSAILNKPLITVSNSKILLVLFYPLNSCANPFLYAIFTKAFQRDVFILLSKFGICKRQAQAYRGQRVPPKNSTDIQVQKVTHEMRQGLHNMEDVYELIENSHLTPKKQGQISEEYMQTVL
Procedure, shortened: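 Cell line HEK293 with TSHR; density 800/well. Exposure 30 min RT. Readout HTRF cAMP (cAMP-d2/anti-cAMP-cryptate), 1 h RT before reading.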

[11] = qHTS assay to identify small molecule agonists of the hypoxia (HIF-1) signaling pathway - cell viability counter screen (AID 1224844; calls by dose curve; note: % is set by controls: 0 for no effect and ±100 for the full control effect; nearly all actives have a fitted effect of over 50% in size)
Procedure, shortened: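 HRE-bla ME-180 cells, 2,000/well in 0.5% dialyzed FBS medium, treated 17 h at 37C with compounds. Viability read in the same wells as the bla reporter, by CellTiter-Glo luminescence after 30 min at room temperature.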

[12] = qHTS assay to identify small molecule agonists of H2AX (AID 1224845; active = well fitted activation curve with a large enough effect in the signal ratio in the repeat runs, not every such curve was filed as active; the % refers to the signal ratio; note: % is set by controls: 0 for no effect and ±100 for the full control effect)
Procedure, shortened: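 Wild-type CHO-K1 cells plated overnight, then exposed 3 hr at 37C to compounds at 15 concentrations (0.76% DMSO). Lysed, then HTRF anti-pH2AX(S139)-cryptate/anti-H2AX-d2 detection after 24 hr at room temperature; emissions 665 and 620 nm.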

[13] = qHTS assay to identify small molecule agonists of H2AX - cell viability counter screen (AID 1224847; calls by dose curve; note: nearly all actives have a fitted effect of over 30% in size; note: potency is the fitted concentration of half-maximal effect)
Procedure, shortened: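 After overnight plating of 1000 CHO-K1 cells per well, a 15-concentration compound series was applied for 3 hr at 37C. Luminescence from CellTiter-Glo, read following 30 min at room temperature, reflected cell viability.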

[14] = qHTS assay to identify small molecule antagonists of the estrogen related receptor (ERR) signaling pathway from Tox21 library (AID 1224848); note: % is set by controls: 0 for no effect and ±100 for the full control effect; nearly all actives have a fitted effect of over 50% in size
Procedure, shortened: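 Screening used an ERR reporter line supplied by NTP, exposed for 18 h at 37 C to library compounds delivered in DMSO. Signal was luciferase luminescence developed with ONE-Glo at room temperature for 30 min.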

[15] = qHTS assay to identify small molecule agonists of the estrogen related receptor (ERR) signaling pathway from Tox21 library (AID 1224849; calls by dose curve; note: % is set by controls: 0 for no effect and ±100 for the full control effect; nearly all actives have a fitted effect of over 15% in size); conditions: ERR reporter cell line, ONE-Glo luciferase, 18 h
Procedure, shortened: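 ERR reporter cells (NTP line) pre-incubated 6 hours at 37 C, then exposed to compounds for 18 hours at 37 C. ONE-Glo luciferase luminescence was read after 30 minutes at room temperature.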

[16] = qHTS RealTime-Glo MT Cell Viability Assay in HepG2 cells - 24 hour (AID 1224867); note: % is set by controls: 0 for no effect and ±100 for the full control effect; nearly all actives have a fitted effect of over 50% in size
Procedure, shortened: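 HepG2 suspension premixed with RealTime-Glo reagents is plated at 600 cells per well and left 5 h at 37 C/5% CO2. Compounds in DMSO then go in, and bioluminescence reflecting viable cell number is recorded over 40 h.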

[17] = A CellTox Green Cytotoxicity Assay to monitor cytotoxicity in HEK293 cells - 0 hour (AID 1224869)
Procedure, shortened: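 HEK293 cells, 600/well, were preincubated 5 hours and then exposed to compounds at 37 C for up to 40 hours. A cell-impermeant cyanine dye staining dead-cell DNA was read by fluorescence at 0, 8, 16, 24, 32 and 40 h time points.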

[18] = molecular target: Luciferin 4-monooxygenase (Photinus pyralis) (UniProt P08659); assay: qHTS assay to identify small molecule inhibitors of firefly luciferase (AID 1224835); note: nearly all actives have a fitted effect of over 25% in size; note: potency is the fitted concentration of half-maximal effect
Sequence of Luciferin 4-monooxygenase (Photinus pyralis) (P08659 whole entry, looked up): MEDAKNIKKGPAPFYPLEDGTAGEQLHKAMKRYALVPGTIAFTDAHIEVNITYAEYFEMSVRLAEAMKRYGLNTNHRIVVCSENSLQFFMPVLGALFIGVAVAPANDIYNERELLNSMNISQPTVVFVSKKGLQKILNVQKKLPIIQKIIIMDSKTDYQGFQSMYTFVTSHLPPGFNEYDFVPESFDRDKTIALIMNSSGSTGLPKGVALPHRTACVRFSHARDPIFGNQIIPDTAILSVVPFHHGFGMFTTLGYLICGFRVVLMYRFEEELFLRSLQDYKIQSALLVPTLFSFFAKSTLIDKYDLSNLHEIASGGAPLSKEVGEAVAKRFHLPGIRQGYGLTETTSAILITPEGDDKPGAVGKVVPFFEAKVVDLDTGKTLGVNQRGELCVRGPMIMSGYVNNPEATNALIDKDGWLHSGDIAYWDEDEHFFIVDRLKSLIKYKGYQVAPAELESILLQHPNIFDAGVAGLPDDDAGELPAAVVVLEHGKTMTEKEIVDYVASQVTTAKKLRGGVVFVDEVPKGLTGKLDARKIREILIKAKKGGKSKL
Procedure, shortened: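 Quantitative HTS format; KM concentrations of both substrates. Purified P. pyralis FLuc activity quantified from luminescence images.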

[19] = qHTS assay to identify small molecule agonists of the hypoxia (HIF-1) signaling pathway (AID 1224846; active = well fitted activation curve with a large enough effect in the signal ratio in the repeat runs, not every such curve was filed as active; the % refers to the signal ratio; note: % is set by controls: 0 for no effect and ±100 for the full control effect)
Procedure, shortened: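 HRE-bla ME-180 beta-lactamase reporter cells in medium with 0.5% dialyzed FBS, pre-incubated 5 h then exposed to compounds 17 h at 37C, 5% CO2; reporter induction read with CCF4-AM FRET substrate.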

O=c1c(-c2ccc(O)cc2)coc2cc(O)ccc12
active: Potency [1] 20.3 µM | Potency [6] 15.2 µM and 10.9 µM | Potency [9] 24.1 µM and 27.3 µM | activity change, positive = activation ([15]; at 92.4 µM (top of the series)) 150% and 64.9%
inactive: Potency [2] | Potency [3] | Potency [4] | Potency [5] | Potency [7] | Potency [8] | Potency [10] | Potency [11] | Potency [12] | Potency [13] | Potency [14] | Potency [16] | Potency [17]

C=CC(=O)OCCCCCCCC(C)C
inactive: Potency [2] | Potency [18] | Potency [3] | Potency [4] | Potency [5] | Potency [6] | Potency [7] | Potency [10] | Potency [11] | Potency [12] | outcome [19] | Potency [13] | Potency [17]

O=S(=O)(Oc1ccc(Cl)cc1Cl)c1ccccc1
active: Potency [18] 79.6 µM | Potency [6] 15.6 µM and 48.6 µM | Potency [13] 91.4 µM and 50.5 µM
inactive: Potency [2] | Potency [3] | Potency [4] | Potency [5] | Potency [7] | Potency [8] | Potency [10] | Potency [11] | Potency [12] | outcome [19] | Potency [14] | activity change, positive = activation ([15]; at 92.4 µM (top of the series)) -20% and 8.74% | Potency [16] | Potency [17]

CC1Cc2ccccc2N1NC(=O)c1ccc(Cl)c(S(N)(=O)=O)c1 (stereo not given)
inactive: Potency [2] | Potency [18] | Potency [3] | Potency [4] | Potency [5] | Potency [6] | Potency [7] | Potency [8] | Potency [9] | Potency [10] | Potency [11] | Potency [12] | Potency [13] | Potency [14] | activity change, positive = activation ([15]; at 42.5 µM (top of the series)) -17.1% | activity change, positive = activation ([15]; at 92.4 µM (top of the series)) -13.4% | Potency [16] | Potency [17]
